Screen size: about 1,000 compounds; about 250 (25%) were called active. Another 31% or so got no clear call; they are omitted. Not all results are given here. Results with a measured potency or affinity are listed apart. Unmarked numbers belong to inactive results. The rule behind the calls is not given here.
Assay: T. gondii intracellular growth, IFN-gamma absent, dose response, cell-based (AID 1259420);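 note: host cells were HeLa; final incubation lasted 72 hours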
Conditions: Toxoplasma gondii growth in host cells, no IFN-gamma

C[C@H]1[C@H](NC(=O)/C(=N\OC(C)(C)C(=O)O)c2csc(N)n2)C(=O)N1S(=O)(=O)O
max activity (at 19.5 µM unless noted): -8.75% [at 1.35 µM]

CCc1cnc(N2[C@@H](C#N)[C@@H](c3ccc(C4=CCCCC4)cc3)[C@@H]2CO)s1
max activity (at 19.5 µM unless noted): -7.27%

OC[C@@H]1[C@@H](c2ccc(C#Cc3ccccc3F)cc2)[C@H]2CN(CC3CCOCC3)CCCCN12
max activity (at 19.5 µM unless noted): 24.4%

CCS(=O)(=O)N1[C@H](CO)[C@@H](c2ccc(C#Cc3ccccc3F)cc2)[C@@H]1C#N
max activity (at 19.5 µM unless noted): 10.1% [at 2.35 µM]

CCc1cnc(N2[C@H](C#N)[C@@H](c3ccc(C#Cc4ccccc4F)cc3)[C@H]2CO)s1
max activity (at 10 µM): 8.24% | max activity (at 19.5 µM): 32.4%

CCS(=O)(=O)N1CC(=O)N2[C@H](CO)[C@@H](c3ccc(-c4cccc(F)c4)cc3)[C@@H]2C1
max activity (at 0.6 µM): 7.66% | max activity (at 1.2 µM): -9.75%

OC[C@H]1[C@H](c2ccc(C#Cc3ccccc3F)cc2)[C@H]2CN(CC3CCOCC3)CCCCN21
max activity (at 19.5 µM unless noted): 7.1% [at 0.16 µM]

CCC(=O)N1CC(=O)N2[C@@H](CO)[C@@H](c3ccc(C#CCC(C)C)cc3)[C@@H]2C1
max activity (at 19.5 µM unless noted): 8.67% [at 0.3 µM]

O=C(NC1CCCCC1)N1C[C@@H]2N[C@H](C1)C2c1ccc(-c2ccc(F)cc2)cc1 (stereo partly drawn)
max activity (at 19.5 µM unless noted): 22.3% [at 10 µM]

COC[C@@H]1CN(CC2CC2)C[C@@]12CCN(CCc1ccccc1)C2
max activity (at 19.5 µM unless noted): 18.3%

N#Cc1cccc(-c2ccc3c(c2)[C@@H]2[C@@H](CCN2C(=O)c2ccccc2F)[C@@H](CO)N3)c1
max activity (at 19.5 µM unless noted): -14.2% [at 1.2 µM]

Cc1ccccc1S(=O)(=O)N1CCCCN2[C@H](CO)[C@H](c3ccc(C#CCN(C)C)cc3)[C@H]2C1
max activity (at 19.5 µM unless noted): 8.8%

CCN1CC(C(=O)O)CN2CCN(C(=O)c3ccncc3F)CC2C1 (stereo not drawn)
max activity (at 19.5 µM unless noted): -9.96% [at 1.2 µM]

CC[C@H](C(=O)N1CCCC[C@H]1C(=O)O[C@H](CCc1ccc(OC)c(OC)c1)c1cccc(OCC(=O)NCCNC(=O)COc2cccc([C@@H](CCc3ccc(OC)c(OC)c3)OC(=O)[C@@H]3CCCCN3C(=O)[C@@H](CC)c3cc(OC)c(OC)c(OC)c3)c2)c1)c1cc(OC)c(OC)c(OC)c1
max activity (at 19.5 µM unless noted): -10.8% [at 5 µM]

C1=CC[C@H]2CN(c3ncnc4[nH]ccc34)C[C@H]2C1
max activity (at 19.5 µM unless noted): 15.7% [at 10 µM]

CCN1CCn2c(-c3cccc(F)c3)cnc2C12CCN(c1ncccn1)CC2
max activity (at 19.5 µM unless noted): -16.6% [at 2.6 µM]

FC(F)(F)C1CN(c2cc(-c3ccccc3)nc3ccccc23)CCO1 (stereo not drawn)
max activity (at 19.5 µM unless noted): -8.74% [at 1.2 µM]

Fc1ccc(F)c(CN2[C@@H]3CNC[C@H]2C3c2ccc(-c3ccncc3)cc2)c1 (stereo partly drawn)
max activity (at 0.16 µM): -17.4% | max activity (at 10 µM): -4.19%

C/C=C/c1ccc(C2[C@H]3CNC[C@@H]2N3Cc2ccc3c(c2)OCO3)cc1 (stereo partly drawn)
max activity (at 19.5 µM unless noted): 11.3%

C[C@@H]1CN([C@@H](C)CO)C(=O)Cc2cc(NS(=O)(=O)c3ccc(Cl)cc3)ccc2O[C@@H]1CN(C)C(=O)Nc1ccc(C(F)(F)F)cc1
max activity (at 19.5 µM unless noted): 23.3%

CC(C)N1CCC(c2ccnc3c(C(=O)N4CCCN(C)CC4)ncn23)CC1
max activity (at 19.5 µM unless noted): -10.4% [at 5 µM]

N#C[C@H]1[C@H](c2ccc(-c3cccc(F)c3)cc2)[C@H](CO)N1C(=O)NC1CCCC1
max activity (at 19.5 µM unless noted): 27.1%

N#C[C@@H]1[C@@H](c2ccc(C#Cc3cccnc3)cc2)[C@@H](CO)N1C(=O)NC1CCCCC1
max activity (at 19.5 µM unless noted): -10.9%

COCC(=O)N1[C@H](C#N)[C@H](c2ccc(C#CCC3CCCC3)cc2)[C@@H]1CO
max activity (at 19.5 µM unless noted): 6.51% [at 10 µM]

C/C=C/c1ccc([C@H]2[C@H](CO)N3C(=O)CN(C(=O)NC4CCCCC4)C[C@@H]23)cc1
max activity (at 19.5 µM unless noted): -12.8%

N#C[C@@H]1[C@H](c2ccc(-c3cccc(F)c3)cc2)[C@@H](CO)N1C(=O)NC1CCCC1
max activity (at 19.5 µM unless noted): 22.7%

N#C[C@H]1[C@@H](c2ccc(-c3cccc(F)c3)cc2)[C@H](CO)N1C(=O)NC1CCCC1
max activity (at 1.2 µM): -11.5% | max activity (at 19.5 µM): 14.4%

CCC(C)NC(=O)Cn1c(=O)c(S(=O)(=O)c2ccccc2)cc2ccccc21 (stereo not drawn)
max activity (at 19.5 µM unless noted): -6.38% [at 1.2 µM]

COc1ccc(CN2C[C@@H]3CN(Cc4cnn(C)c4)C[C@H]3C2=O)cc1
max activity (at 19.5 µM unless noted): -13% [at 10 µM]

Cc1cccc(S(=O)(=O)N2C[C@H]3[C@@H](c4ccccc42)[C@@H](CO)N3C(=O)c2ccccc2)c1
max activity (at 19.5 µM unless noted): 6.73% [at 0.16 µM]

COCCC(=O)N1C[C@H](OCc2ccccn2)[C@@H]2COC[C@@H]21
max activity (at 19.5 µM unless noted): -16.7% [at 0.3 µM]

Oc1cccc(-c2nccn2-c2cccc(-c3ccn[nH]3)c2)c1
max activity (at 19.5 µM unless noted): -6.88% [at 10 µM]

O=S(=O)(Cc1ccccc1)N1CC2CN(Cc3cccc(Cl)c3)CC2C1 (stereo not drawn)
max activity (at 19.5 µM unless noted): 19.1%

Cc1ccccc1-c1ccc([C@H]2[C@@H](CO)N3C(=O)CN(C(=O)c4ccncc4)C[C@H]23)cc1
max activity (at 19.5 µM unless noted): -12.2% [at 5 µM]

CC(C)CNc1nc2c(cc1C(=O)NC(C)C)CCN(c1ccncn1)CC2
max activity (at 19.5 µM unless noted): -10.6% [at 5 µM]

O=C(Nc1ccccc1F)N1CCCCN2[C@H](C1)[C@H](c1ccc(/C=C/c3ccccc3)cc1)[C@@H]2CO
max activity (at 19.5 µM unless noted): 13.2%

COc1ccccc1-c1ccc([C@@H]2[C@@H](CO)N3CCCCN(C(=O)c4cccnc4)C[C@@H]23)cc1
max activity (at 19.5 µM unless noted): -4.65% [at 5 µM]

COc1ccccc1-c1ccc([C@@H]2[C@H]3CN(C(=O)c4cccnc4)CCCCN3[C@H]2CO)cc1
max activity (at 19.5 µM unless noted): 9.09% [at 0.16 µM]

COc1ccccc1-c1ccc([C@@H]2[C@H](CO)N3CCCCN(C(=O)c4cccnc4)C[C@@H]23)cc1
max activity (at 19.5 µM unless noted): 16.2%

CCN1C(=O)CO[C@H]2CN(C(=O)c3cnc4ccccc4c3)C[C@@H]21
max activity (at 19.5 µM unless noted): -7.5% [at 0.16 µM]

Cn1cnc2c1C(C(=O)O)CN(C(=O)c1ccsc1)C2 (stereo not drawn)
max activity (at 19.5 µM unless noted): -15.3% [at 10 µM]

CCn1cc(NC(=O)c2cccc(CN3C[C@@H](C)O[C@@H](C)C3)c2)nn1
max activity (at 19.5 µM unless noted): -7.36% [at 0.3 µM]

CN(C)C(=O)c1ccc2nnc3ncn(Cc4ccccc4)c3c2c1
max activity (at 19.5 µM unless noted): 9.7% [at 2.6 µM]

O=C(Cc1ccccn1)N1CC(=O)N2[C@H](CO)[C@@H](c3ccc(C#CCC4CCCC4)cc3)[C@H]2C1
max activity (at 19.5 µM unless noted): 20.5%

O=C(Cc1ccccn1)N1CC(=O)N2[C@H](CO)[C@@H](c3ccc(C#CCC4CCCC4)cc3)[C@@H]2C1
max activity (at 19.5 µM unless noted): 18.5%

O=C(Cc1ccccn1)N1CC(=O)N2[C@H](C1)[C@H](c1ccc(C#CCC3CCCC3)cc1)[C@@H]2CO
max activity (at 19.5 µM unless noted): 12.6%

CS(=O)(=O)N1CC(=O)N2[C@H](C1)[C@@H](c1ccc(C#Cc3ccc(F)cc3)cc1)[C@@H]2CO
max activity (at 19.5 µM unless noted): 5.83% [at 2.6 µM]

CS(=O)(=O)N1CC(=O)N2[C@H](CO)[C@@H](c3ccc(C#Cc4ccc(F)cc4)cc3)[C@H]2C1
max activity (at 19.5 µM unless noted): 15.4%

O=C(c1ccc(F)cc1)N1CC(=O)N2[C@H](CO)[C@@H](c3ccc(C#CCC4CCCC4)cc3)[C@@H]2C1
max activity (at 19.5 µM unless noted): 23.3%

CS(=O)(=O)N1CCOC2C(COc3ncccn3)CCC21 (stereo not drawn)
max activity (at 19.5 µM unless noted): -15% [at 0.3 µM]

CCOC(=O)c1c(C)[nH]c(-c2ccccc2)c1-c1ccccc1
max activity (at 19.5 µM unless noted): 4.75% [at 10 µM]

O=C(O)c1ccc(C2C(=O)NNCC2N2CCCC2)s1 (stereo not drawn)
max activity (at 0.16 µM): 8.24% | max activity (at 19.5 µM): 10.9%

Fc1cccnc1OC1COC2(CCN(Cc3ccsc3)CC2)C1 (stereo not drawn)
max activity (at 19.5 µM unless noted): 18.6%

C[C@@H](N)C1CCC(C(=O)Nc2ccncc2)CC1 (stereo partly drawn)
max activity (at 19.5 µM unless noted): -12.3% [at 0.08 µM]

Cc1cccc(-n2ncc3c(NC4CCCCCCCCCCC4)ncnc32)c1
max activity (at 19.5 µM unless noted): 8.82% [at 10 µM]

COc1ccc(C#Cc2ccc([C@@H]3[C@H](CO)N4C(=O)CN(C(=O)NC(C)C)C[C@@H]34)cc2)cc1
max activity (at 5 µM): -8.81% | max activity (at 19.5 µM): -6.49%

COc1ccc(C#Cc2ccc([C@@H]3[C@H]4CN(C(=O)NC(C)C)CC(=O)N4[C@H]3CO)cc2)cc1
max activity (at 19.5 µM unless noted): 9.38% [at 0.6 µM]

COc1ccc(C#Cc2ccc([C@H]3[C@H]4CN(C(=O)NC(C)C)CC(=O)N4[C@H]3CO)cc2)cc1
max activity (at 19.5 µM unless noted): 13% [at 10 µM]

COc1cccc(NC(=O)N2CC(=O)N3[C@@H](CO)[C@@H](c4ccc(C#CCC5CCCC5)cc4)[C@@H]3C2)c1
max activity (at 19.5 µM unless noted): 9.07% [at 21 µM]

COc1cccc(NC(=O)N2CC(=O)N3[C@H](C2)[C@H](c2ccc(C#CCC4CCCC4)cc2)[C@@H]3CO)c1
max activity (at 19.5 µM unless noted): 38.8% [at 21 µM]

O=C1NCC(=O)N2CCN(C(=O)Nc3cc(Cl)cc(Cl)c3)CC12 (stereo not drawn)
max activity (at 19.5 µM unless noted): 17.6% [at 2.6 µM]

CC(=O)N1Cc2ncn(CC3CC3)c2C(COCC2CCOCC2)C1 (stereo not drawn)
max activity (at 19.5 µM unless noted): -7.3% [at 0.16 µM]

C=CCN1CCC2(CC1)CC(NCc1ccc(C)s1)c1ccccc1O2 (stereo not drawn)
max activity (at 19.5 µM unless noted): 5.11% [at 0.3 µM]

CCCNC(=O)N1CC(=O)N2[C@@H](CO)[C@H](c3ccc(C#Cc4cccc(OC)c4)cc3)[C@@H]2C1
max activity (at 19.5 µM unless noted): 15.9%

CCCNC(=O)N1CC(=O)N2[C@H](C1)[C@@H](c1ccc(C#Cc3cccc(OC)c3)cc1)[C@@H]2CO
max activity (at 19.5 µM unless noted): 8.44% [at 2.35 µM]

C/C=C/c1ccc([C@H]2[C@H]3CN(C(=O)Nc4cccc(OC)c4)CC(=O)N3[C@H]2CO)cc1
max activity (at 19.5 µM unless noted): -14.5% [at 2.6 µM]

COc1ccc(C#Cc2ccc([C@H]3[C@@H](CO)N4C(=O)CN(C(=O)NC(C)C)C[C@@H]34)cc2)cc1
max activity (at 19.5 µM unless noted): 22.6%
